The panel holds about 83,000 compounds, 20% with a hit somewhere; the sample as a whole holds those more often.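 Activity criterion: percent growth below 10, measured after cells in 96-well plates were exposed to a single compound concentration for 48 hours.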 Values without a mark were called inactive. Activity calls are given as the source filed them.

For the assay, the system named is EKVX NSCLC. Description: NCI-60 one-dose screen, 48 h (100 = growth as untreated, 0 = no growth, -100 = all killed). To be noted: 10 µM unless noted.
As for `N#C/C(C(=O)c1ccccc1)=C1/C(=O)Nc2ccc(F)cc21`, the growth was 94.2%.
In the case of `C=C(C)[C@@H]1CC[C@]2(C(=O)NCCCN)CC[C@]3(C)[C@H](CC[C@@H]4[C@@]5(C)CC[C@H](O)C(C)(C)[C@@H]5CC[C@]43C)[C@@H]12`, the growth was -15.7% [100 µM] (active).
The figure for `O=C1/C(=C\c2cn(CC(O)CN3CCCCC3)c3ccccc23)c2ccccc2N1c1c(Cl)cccc1Cl` (stereo not drawn) is -81.3% (active); for `COc1ccc(OC)c([N+](=O)[O-])c1C(=O)CNC(C)=O` it is 97.5%.
`Nc1cccc2c1C(=O)c1cccc(NC(=O)c3ccccc3)c1C2=O`: the growth was 2.26% (active).
As to `CCNc1cc2c(cc1Br)-c1ccccc1C2=O`, the growth was 71.5%.
The result for `CCOc1cccc2c(NC(C)CCCN(CC)CC)c(C)cnc12` (stereo not drawn) reads 104%; that for `COc1cc(/C=C/C(=O)/C=C/c2ccc(-n3ccnc3C)cc2)ccc1O`, 102%.
For the molecule `COc1cc(-c2nc(SCCC(C)C)nc(Nc3ccccc3)c2C#N)cc(OC)c1OC`, the growth was 100%.
Regarding `CN(C)C(=S)Sc1ccc([N+](=O)[O-])cc1[N+](=O)[O-]`, the growth is 82.4%.
With `Nc1ccc(Cl)c([N+](=O)[O-])c1`, the growth was 92%.
The figure for `CCCCCCCCCCCCNC(=S)N/N=C/c1ccccc1O` is 89.1%; for `CC1(C)CC[C@]2(C(=O)OC(=O)[C@]34CCC(C)(C)C[C@@H]3C3=CC[C@@H]5[C@@]6(C)CCC(=O)C(C)(C)[C@@H]6CC[C@@]5(C)[C@]3(C)CC4)CC[C@]3(C)C(=CC[C@@H]4[C@@]5(C)CCC(=O)C(C)(C)[C@@H]5CC[C@]43C)[C@H]2C1` it is 81.3% [100 µM].
With `COc1cccc(-c2[nH]c(=S)ncc2C(=O)c2ccccc2)c1`, the growth is 86.9%.
The figure for `O=C(N=c1n(-c2ccccc2)nc2n1CCN2C1=NCCN1C(=O)c1ccc(Cl)cc1)c1ccc(Cl)cc1` is 77.1%; for `COc1cc2c(=O)[nH]c3cc([N+](=O)[O-])ccc3c2cc1[N+](=O)[O-]` it is 48.3%; for `NC(=O)CC1C=CCC1` (stereo not drawn) it is 105%.
In the case of `O=C(Nc1cccc2ccccc12)c1cc2ccccc2cc1O`, the growth was 15%.
The result for `Cc1ccc(N)c(O)c1` reads 98.6%.
For `CCOC(=O)CCC[P+](c1ccccc1)(c1ccccc1)c1ccccc1`, the growth is 75.5%.
With `CCN(CC)c1cc(N)c(Cc2c(N)cc(N(CC)CC)cc2Cl)c(Cl)c1`, the growth was 31.9%.
With `CSc1nc(N)c(N=Nc2ccc(S(=O)(=O)Nc3nnc(C)s3)cc2)c(=O)[nH]1`, the growth is 155%.
The figure for `CC1(C)C(=O)/C(=C\c2cccnc2)C[C@]2(C)[C@H]3CC[C@@H]4[C@H]5[C@H](C(=O)/C=C/c6cccnc6)CC[C@]5(C(=O)O)CC[C@@]4(C)[C@]3(C)CC[C@@H]12` is -73% [100 µM] (active).
The figure for `N#CCCc1c[nH]c2ccccc12` is 94.3%; for `C[C@@H]1C[C@H]2C(=O)O[C@@H](C)[C@H](NC(=O)[C@H](Cc3cc(F)cc(F)c3)NC(=O)Nc3ccc(C4CC4)cc3F)C(=O)N3CCC[C@H]3C(=O)N3CCCC[C@H]3C(=O)N[C@@H](C)C(=O)N2C1` it is 26.6%; for `CCN(CC)CCCC(C)Nc1c2ccc(C)cc2nc2ccc(OC)cc12` (stereo not drawn) it is 42.3%.
The result for `C#CCNC(=O)CC[C@]1(C)[C@H]2CC[C@@H]3[C@@H]([C@@](C)(O)CCC=C(C)C)CC[C@@]3(C)[C@]2(C)CC[C@H]1C(=C)C` reads 71.7% [100 µM]; that for `CC1(C)CC[C@]2(C(=O)O)CC[C@]3(C)C(=CC[C@@H]4[C@@]5(C)C/C(=C/c6ccco6)C(=O)C(C)(C)[C@@H]5CC[C@]43C)[C@@H]2C1`, -19.6% [100 µM] (active).
For the molecule `C=C(C)[C@@H]1CC[C@]2(C(=O)O)CC[C@]3(C)[C@H](CC[C@@H]4[C@@]5(C)C/C(=C/c6ccco6)C(=O)C(C)(C)[C@@H]5CC[C@]43C)[C@@H]12`, the growth is -63% [100 µM] (active).
The result for `C[n+]1cccc(NC(=O)c2ccc3ccc4ccc(C(=O)Nc5ccc[n+](C)c5)nc4c3n2)c1` reads 68.1%.
For `Cc1ccc(S(=O)(=O)N/N=C2\CC3CCC2(C)C3(C)C)cc1` (stereo not drawn), the growth was 105%.
Take `CCOC(=O)c1nn(C2CCCCO2)c2ccc(NC(=O)Cn3nnc4ccccc43)cc12` (stereo not drawn): the growth was 98.1%.
As to `Cn1cc(-c2nnc(-c3cn(C)c4ncc(Br)cc34)o2)c2ccccc21`, the growth is 74.1%.
The figure for `O=C(Nc1ccc(Oc2ccc(F)cc2)c(Cl)c1)c1cccnn1` is 75%; for `Cc1ccc2c(n1)C(=O)C(Cl)=C(Nc1ccc(N3CCN(C)CC3)cc1)C2=O` it is -81.8% (active); for `c1cc2ccc1CNCCN1CCNCc3ccc(cc3)Oc3ccc(cc3)CNCCN(CCNCc3ccc(cc3)O2)CCNCc2ccc(cc2)Oc2ccc(cc2)CNCC1` it is 15.2%.
Consider `Cc1ccc(-c2cn(C/C=C3\C=CN(S(=O)(=O)c4ccccc4)CC3)nn2)cc1`, for which the growth was 101%.
The result for `CCCCCCCCN(CCCCCCCC)CC(O)c1ccc(Cl)c(C)c1Cl` (stereo not drawn) reads 99.4%.
